Experimental data from PubChem BioAssay (Tox21).
Inconclusive results are not listed. Values without a mark were called inactive. Calls follow the shape of the dose curve; as a rule, active = well fitted activation curve with a large enough effect in the signal ratio in the repeat runs (not every such curve was filed as active); inconclusive = weak or mixed curves, or effect the other way; inactive = flat fitted curve, though single readings scatter; the % refers to the signal ratio.

Assay: qHTS assay to identify small molecule agonists of the endoplasmic reticulum stress response signaling pathway (AID 1159516)
Details: ESRE-bla HeLa, ER stress beta-lactamase reporter, 5 h; series mostly up to 61 µM; activation: at the top concentration
Source text: National Center for Advancing Translational Sciences [NCATS]
NIH Chemical Genomics Center [NCGC]
U.S. Environmental Protection Agency [EPA]
National Institutes of Environmental Health Sciences [NIEHS]
National Toxicology Program [NTP]
U.S. Food and Drug Administration [FDA]
Endoplasmic Reticulum (ER) plays an important role in cellular signaling, protein folding/maturation, stress response, lipid biosynthesis, calcium storage and release etc. Under stress conditions, proteins in ER misfold or unfold, and leading to the expression of ER stress responsive genes. ER stress has been associated with a variety of pathophysiological conditions such as cancer, inflammation, neurodegenerative diseases, diabetes, ischemic heart disease etc. To identify the compounds that induce ER stress response, an ER stress reporter cell line, CellSensor ESRE-bla HeLa (Life Technologies, Carlsbad, CA) containing a beta-lactamase reporter gene under control of the Endoplasmic reticulum Stress Response Element (ESRE) was used to screen Tox21 10K compound library.
Tox21 Assay Protocol Summary:
ESRE-bla HeLa cells were dispensed at 1,500 cells/6 uL of assay medium per well into black wall/clear-bottom 1536-well plates using a Multidrop Combi (ThermoFisher Scientific, Waltham, MA) dispenser. After the assay plates were incubated at 37 C and 5% CO2 for an overnight, 23 nL of compounds dissolved in DMSO, positive controls or DMSO only was transferred to the assay plate by a Pintool station (Kalypsys, San Diego, CA). The assay plates were incubated at 37 C and 5% CO2 for 5 hr. One uL of LiveBLAzer B/G FRET substrate (Life Technologies) was added using a Flying Reagent Dispenser (Aurora Discovery, San Diego, CA) and the plates were incubated at room temperature for 2 hr. Fluorescence intensity (405 nm excitation, 460 nm and 530 nm emissions) was measured using an Envision plate reader (PerkinElmer, Shelton, CT).
% is scaled to controls: 0 for no effect and ±100 for the full control effect.

Row | Structure (SMILES) | activation
1 | CCN(CCC#N)c1ccccc1 | 0.992%
2 | Cc1ncc([N+](=O)[O-])n1CC(O)CCl (stereo not given) | 0.0629%
3 | CC(=O)/C=C/c1ccco1 | -2.96% [at 78.8 µM]
4 | COc1cccc2sc(N)nc12 | -0.225% [at 78.8 µM]
5 | O=C1c2ccccc2-c2ccccc21 | -1.05% [at 78.8 µM]
6 | O=C(O)c1ccc(OCCN2CCCCC2)cc1 | -0.184%
7 | COc1ccc(/C=N/NC(=O)c2ccncc2)cc1OC | 1.34%
8 | C[Si]1(C)N[Si](C)(C)N[Si](C)(C)N1 | -1.19%
9 | O=C(O)CCNC(=O)c1ccccc1 | 1.36%
10 | CN=C(NC#N)NCCSCc1csc(N=C(N)N)n1 | 2.46%
11 | c1ccc(CNc2ncnc3nc[nH]c23)cc1 | -1.84%
12 | O=C1NC2NC(=O)NC2N1 (stereo not given) | 1.74%
13 | C=CCOc1c(Br)cc(C(C)(C)c2cc(Br)c(OCC=C)c(Br)c2)cc1Br | 4.72%
14 | CCOC(=O)CCCCCCCCC(=O)OCC | 0.179%
15 | CCCCCC(=O)OCC | 3.52%
16 | CCOc1ccc(NC(=O)OC(C)C)cc1OCC | -0.427%
17 | O=CN1CCOCC1 | -0.744%
18 | COc1cc([N+](=O)[O-])ccc1N | -2.3%
19 | CCN(Cc1cccc(S(=O)(=O)O)c1)c1ccccc1 | -1.98%
20 | C=CCOc1cc(Cl)ccc1C(=O)NCCN(CC)CC | 0.162%

Row | Structure (SMILES) | activation
21 | C=CCOC(=O)c1ccc(C(=O)OCC=C)c(C(=O)OCC=C)c1 | 0.0827%
22 | CCCCCC1CCCC(=O)O1 (stereo not given) | -0.31%
23 | C[CH2][Ge]([Cl])([CH2]C)[CH2]C | -4.01% [at 78.8 µM]
24 | C=CCOCC(O)CCl (stereo not given) | -0.565%
25 | CC(C)c1ccccc1O | -0.0276%
26 | O=C(CN1CCN(Cc2ccc3c(c2)OCO3)CC1)N1c2ccccc2Sc2ccccc21 | -0.642%
27 | Cc1ccc(S(=O)(=O)NC(=O)NC2CCCCCCC2)cc1 | 0%
28 | COc1cc2c(Nc3ccc(Br)cc3F)ncnc2cc1OCC1CCN(C)CC1 | -1.11%
29 | Cc1nc([N+](=O)[O-])cn1-c1ccc([N+](=O)[O-])cc1 | 0%
30 | CCCCOC(=O)C(C)OC(=O)CCC (stereo not given) | -1.57%
31 | Nc1ccnc(=O)[nH]1 | -0.0623%
32 | C=CCOc1c(Br)cc(Br)cc1Br | -1.44%
33 | CCS(=O)(=O)CCn1c([N+](=O)[O-])cnc1C | 5.47%
34 | CCCCC(=O)N(C)C | 1.67%
35 | Oc1ccccc1Cc1ccccc1O | 8.62%
36 | Nc1ccc(S(=O)(=O)Nc2ccccn2)cc1 | -1.37%
37 | CC(C)(C)c1ccc(C=O)cc1 | -1.73%
38 | CCCC(C)CC (stereo not given) | 0.707%
39 | CCCCC(CC)CNC(=O)CC(C)OC(=O)CCC(=O)O (stereo not given) | 1.37%
40 | CCCCC/C=C/CC(=O)OC | -5.48%
